Screens: PubChem BioAssay, National Center for Advancing Translational Sciences (NCATS)
This is a sample that favours compounds with a hit; in the whole collection about 22% have one here.
Shiga inhibitor: inhibitors of Shiga toxin in Vero cells | Vero cells, Shiga toxin protein synthesis inhibition reporter | inhibition, % at 38.7 µM | 290,000 tested, 9.2% active; in the data active means inhibition mostly above about 28%, no sharp cut-off; inactive means mostly below about 43%
Pf growth 48h: inhibits P. falciparum growth in the first generation, 48 h; P. falciparum luciferase growth in erythrocytes, 48 h; Potency, µM (doses to about 28.7 µM), usual class: inhibitors; 310,000 tested, 5.9% active; AID 504832
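Erythrocytes infected with P. falciparum carrying an integrated firefly luciferase reporter (2% hematocrit, 0.1% parasitemia final) were exposed to compounds in RPMI 1640 with 0.5% Albumax at 37 C, 5% CO2. Growth inhibition was scored as reduced luminescence.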
LmPK inhibitor: blocks Leishmania mexicana pyruvate kinase activity; Q27686; purified LmPK, Kinase-Glo ATP luminescence, 1 h; Potency, µM (doses to about 57.5 µM), usual class: inhibitors; 290,000 tested, 0.37% active; AID 1721
Target sequence (Q27686 whole entry, looked up): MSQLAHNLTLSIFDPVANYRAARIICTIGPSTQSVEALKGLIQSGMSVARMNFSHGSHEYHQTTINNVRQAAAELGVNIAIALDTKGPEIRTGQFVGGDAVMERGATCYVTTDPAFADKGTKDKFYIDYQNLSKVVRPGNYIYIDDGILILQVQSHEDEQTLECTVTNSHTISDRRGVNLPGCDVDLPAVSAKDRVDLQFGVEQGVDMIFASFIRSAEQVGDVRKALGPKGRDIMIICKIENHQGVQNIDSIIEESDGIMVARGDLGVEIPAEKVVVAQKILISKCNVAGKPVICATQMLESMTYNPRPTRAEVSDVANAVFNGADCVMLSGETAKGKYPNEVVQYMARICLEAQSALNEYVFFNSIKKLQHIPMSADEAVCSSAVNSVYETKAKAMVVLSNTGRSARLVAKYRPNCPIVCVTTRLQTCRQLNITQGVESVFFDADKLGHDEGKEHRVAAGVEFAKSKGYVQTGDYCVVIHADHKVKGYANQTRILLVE
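Purified LmPK (0.1 nM) converted ADP (0.1 mM) to ATP with PEP (0.5 mM) in imidazole buffer pH 7.2 with KCl and MgCl2, 1 h at room temperature. ATP was read by Kinase-Glo luminescence; data normalized to uninhibited and no-enzyme controls.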
Pf growth 96h: P. falciparum growth inhibition at 96 hours; P. falciparum luciferase reporter growth, 96 h; Potency, µM (highest dose often 28.7 µM), most hits filed as inhibitors; 320,000 tested, 6.9% active; AID 504834
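Parasite growth measured via integrated firefly luciferase reporter in P. falciparum. Infected erythrocytes at 2% hematocrit, 0.05% parasitemia final were treated 96 hours at 37 C under 5% CO2, and luminescence was read.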
Cycloheximide cs: affects cycloheximide protein synthesis inhibition readout, counter-screen; max response, %; 300,000 tested, 12% active; cell reporter, cycloheximide protein synthesis inhibition counterscreen; in the data active means max response mostly above about 13%, no sharp cut-off; inactive means mostly below about 14%; further: read at 38.3 µM for the half of the compounds with a filed dose
Large screens that a line does not name were inactive; ! = repeats disagree. Unless noted, the call rests on the fitted dose curve; in most records, active means well fitted inhibition curve with a large enough effect; inconclusive means small, poorly fitted or top-dose-only effect, or another doubt; inactive means no such curve, though single readings can be large or run the other way.

COCCCNC(=S)N/N=C/c1ccccc1O	Shiga inhibitor 52, Pf growth 48h inconclusive, Pf growth 96h inconclusive, Cycloheximide cs 44
Cc1ccc2nc(NC(=O)c3cc(-c4ccco4)nc4ccccc34)sc2c1	Pf growth 96h inconclusive, Cycloheximide cs 23.7
Cc1ccc(-n2c(SCC(=O)NCCN3C(=O)CSC3=O)nnc2-c2ccccc2F)cc1	Pf growth 96h 15µM
COc1ccc(-c2cc(C(=O)Nc3ccc(S(=O)(=O)Nc4ncccn4)cc3)c3ccccc3n2)cc1	Pf growth 48h inconclusive, Pf growth 96h inconclusive
O=C(CN1CCCC1)N1CCCc2ccccc21	Pf growth 96h 18.5µM
S=C(Nc1ccc2nccnc2c1)N1CCOCC1	Shiga inhibitor 48, Pf growth 96h inconclusive, Cycloheximide cs 37
N#CCC(=O)Nc1ccc(C(=O)NCc2ccccn2)cc1	none
Cc1ccc(CNC(=O)CCCCCNC(=O)N2CCn3c2nc2ccccc23)cc1	none
COc1ccc(-c2nc3c(c(SCC(=O)N4CCOCC4)n2)COC(C)(C)C3)cc1	none
Cc1ccc(/C=N/NC(=S)NC(C)C)o1	Pf growth 96h inconclusive (no result: Pf growth 48h)
O=C1c2ccccc2C(=O)N1CCC(=O)N1CCCc2ccccc21	Cycloheximide cs 33.9
O=c1[nH]c2cc3c(cc2cc1CN(CC1CCCO1)S(=O)(=O)c1ccccc1)OCCO3 (centres undefined)	Pf growth 48h inconclusive, Pf growth 96h inconclusive
COc1cc(-c2cc(C(=O)Nc3cccc(S(=O)(=O)N(C)C)c3)c3ccccc3n2)cc(OC)c1OC	Pf growth 48h inconclusive, Pf growth 96h inconclusive
CCn1c(SCC(=O)c2ccc3ccccc3c2)nnc1-c1ccco1	Pf growth 48h inconclusive (no result: Pf growth 96h)
O=C(CSc1nc(-c2ccccc2)cs1)NCCN1C(=O)CSC1=O	Cycloheximide cs 30
C/C(=N/NC(=O)CNC(=O)CCc1ccccc1)c1ccc(Cl)cc1	Cycloheximide cs 7.1
N/C(=N\OC(=O)COc1ccc(Br)cc1Cl)c1ccncc1	Shiga inhibitor 121, Cycloheximide cs 88
COC(=O)n1c(=O)oc2cc(S(=O)(=O)N3CCCCC3)ccc21	none
CCn1c2ccccc2c2n[nH]c(=S)nc21	none
Cc1ccc(SCC(=O)O/N=C(\N)c2ccc([N+](=O)[O-])cc2)cc1	none
Cc1ccc(C(=O)N/C(=C/c2cccs2)C(=O)NCc2ccco2)cc1	Pf growth 96h 0.52µM
CC1Cc2ccccc2N1C(=O)CCN1C(=O)C2C3C=CC(C3)C2C1=O (centres undefined)	none
Cc1cc(C)cc(NC(=S)NC2CC3CCC(C2)N3Cc2ccco2)c1 (centres undefined)	Pf growth 48h inconclusive, Pf growth 96h 2.3µM
Cc1ccc(NC(=S)N2CCOCC2)cc1	none
Cc1ccc(NC(=O)N2CCCCCC2)cc1C	Shiga inhibitor 69, Cycloheximide cs 44
Cn1cnnc1SCC(=O)c1cc2ccccc2o1	none
COc1nnc(OC)c2ccccc12	Pf growth 96h 0.465µM
CCN1N=C(c2ccccc2)Cn2c1nc1ccccc12	Pf growth 96h 6.6µM (no result: Pf growth 48h)
CC(=O)Nc1ccc(S(=O)(=O)NCCC(=O)NNC(=O)c2ccccc2O)cc1	none (no result: Shiga inhibitor, LmPK inhibitor, Cycloheximide cs)
CN(C)S(=O)(=O)c1cccc(COC(=O)c2ccc(Cl)cc2O)c1	Shiga inhibitor 106, Pf growth 48h inconclusive, Cycloheximide cs 45
CC(=O)N1CCN(c2nc3ccc([N+](=O)[O-])cc3s2)CC1	none
Cc1ccc(C(=O)c2coc3c2C(=O)C(=O)c2ccccc2-3)cc1	Shiga inhibitor 42, Cycloheximide cs 32 (no result: Pf growth 48h)
Cn1ccnc1SCC(=O)Nc1ccc2ccccc2c1	Shiga inhibitor 48, Cycloheximide cs 42
Cc1ccc(C(=O)Nc2cccc(C(=O)NCc3ccccc3)c2)cc1	Cycloheximide cs 15
COc1cc(OC)cc(C(=O)N/N=C(\C)CC(=O)Nc2ccccn2)c1	Pf growth 96h inconclusive
S=C(NCCc1ccccc1)N/N=C/c1ccccc1Cl	Cycloheximide cs 11
O=C(Nc1cccc2ccccc12)N1CCN(Cc2ccccc2)CC1	Pf growth 96h 10µM
Cc1cccc(N2CCN(C3=NC(=O)C(Cc4ccccc4)S3)CC2)c1 (centres undefined)	Pf growth 96h 11.7µM
Cc1cccc(NC(=S)NC2CC3CCCC(C2)N3Cc2cccs2)c1 (centres undefined)	Pf growth 48h inconclusive, Pf growth 96h 10µM
COc1cccc(C(=O)NCc2ccco2)c1OC	Pf growth 48h inconclusive (no result: Shiga inhibitor)
